Laboratory results published in PubChem BioAssay (NCI).
The panel holds about 83,000 compounds, 20% with a hit somewhere; the sample as a whole holds those more often.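 Note: values are percent growth. 100 is the growth of untreated cells, values between 100 and 0 indicate rising inhibition; between -100 and 0 indicates cell death.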 Values without a mark were called inactive. The source made the active and inactive calls. The calls were made as follows: active = growth percent below 10; inactive = the rest.

Each compound was assayed on A549/ATCC NSCLC (assay: NCI-60 one-dose screen, 48 h (100 = growth as untreated, 0 = no growth, -100 = all killed)). Conditions: 10 µM unless noted.

| Structure (SMILES) | growth |
| --- | --- |
| N#C/C(=C1C=C/C(=N/O)C(Cl)=C/1)c1ccc(Cl)cc1 | 88.8% |
| c1coc(CNc2ccnc(Nc3ccc(OCCN4CCCCC4)cc3)n2)c1 | 92.5% |
| C=C1CCC2C(C)(CO)C(O)CCC2(C)C1C/C=C1/C(=O)OCC1O/C=C/c1ccccc1 (stereo not drawn) | 71.8% |
| C=C(C)[C@@H]1CC[C@]2(C(=O)N3CCNCC3)CC[C@]3(C)[C@H](CC[C@@H]4[C@@]5(C)C/C(=C/c6ccncc6)C(=O)C(C)(C)[C@@H]5CC[C@]43C)[C@@H]12 | 102% |
| CCOC(=O)C1C(=O)C=C(c2ccc(OC)cc2)CC1c1sc(N(C)Cc2ccccc2)nc1Cl (stereo not drawn) | 82% |
| COc1cc(/C=C/C(=O)/C=C/c2cc(OC)c3c(c2)OCO3)cc2c1OCO2 | 93.5% |
| C[n+]1c(/C=C/c2c(O)ccc3ccccc23)ccc2ccccc21 | 51.3% |
| CCN(CC)CCC(CNc1c2ccc(Cl)cc2nc2ccc(OC)cc12)c1ccccc1 (stereo not drawn) | -62.4% (active) |
| C=C1CC2(OC1=O)C(=O)N(CCCN1C(=O)C3(CC(=C)C(=O)O3)c3ccccc31)c1ccccc12 (stereo not drawn) | 83.1% |
| CN(CCCCCl)P(=O)(OCc1ccc([N+](=O)[O-])o1)C(F)(F)C[C@H](NC(=O)CNC(=O)c1ccc(N=[N+]=[N-])cc1)C(=O)NCCc1ccc(O)cc1 (stereo partly drawn) | 99% |
| COc1ccc(C(=O)N2NC(=O)/C(=C/c3ccc(Br)cc3)N=C2c2ccccc2)cc1 | 87.6% |
| N#Cc1c(-c2ccccc2)cc(-c2ccccc2)n(CC(=O)NO)c1=O | 54.4% |
| COc1ccc(Nc2ncccc2C(=O)NCc2cn(Cc3cccc(Oc4ccccc4)c3)nn2)c(OC)c1 | 39% |
| N/C(=N\S(=O)(=O)c1ccccc1)Nc1nc2ccccc2s1 | 95.9% |
| O=S(=O)(NCCCNc1nccc(-n2ccc3cccnc32)n1)c1cccc(C(F)(F)F)c1 | 101% |
| COc1cc(NC(N)=NCCC(C)(C)Oc2ccc(C(F)(F)F)cc2)ncc1C#N | -42.6% (active) |
| COc1ccc2c(c1)[nH]c(=O)c1c3cc(OC)ccc3cn21 | -2.59% (active) |
| FC(F)(F)c1cccc(-c2cn3c(ccc4ccccc43)n2)c1 | 95.4% |
| COc1ccc(CN2CCc3c(Sc4ccccc4)nc(N)nc3C2=O)c(OC)c1 | 60.5% |
| COc1ccc(Nc2ncccc2C(=O)NCc2cn(Cc3cccc(Oc4ccccc4)c3)nn2)cc1 | 49.2% |

| Structure (SMILES) | growth |
| --- | --- |
| CCN(CC)CCC(CNc1ccnc2cc(Cl)ccc12)c1ccc(Cl)cc1 (stereo not drawn) | 12.3% |
| Cc1ccc(S(=O)(=O)C2=C3C(=C(c4ccccc4)c4ccccc43)CN(S(=O)(=O)c3ccc(C)cc3)C2)cc1 | 70.9% |
| O=C1C(Cl)=C(Nc2ccccn2)C(=O)c2ccccc21 | 104% |
| COc1cc(/C=C/C(=O)N2CCN(C(=O)/C=C/c3cc(OC)c(OC)c(OC)c3)CC2)cc(OC)c1OC | 105% |
| c1ccc(-c2nnc(-c3ccccn3)s2)nc1 | 102% |
| Cc1c(C(=O)/C=C/c2csc3ccccc23)[n+](=O)c2ccccc2n1[O-] | 61.7% |
| O=C(NCCNc1nccc(-n2ccc3cccnc32)n1)c1ccc(C(F)(F)F)cc1 | 102% |
| C=C(C)[C@@H]1C[C@@H]2Cc3cc(Cl)ccc3N1O2 | 95.4% |
| O=S(=O)(CC(O)(c1ccccc1)c1ccccc1)CC(O)(c1ccccc1)c1ccccc1 | 94.1% |
| NC1=NC(SCc2ccccc2CCl)c2ncn(Cc3ccccc3CCl)c2N1 (stereo not drawn) | 80.3% |
| C=C[C@@H]1C[C@@H]2Cc3c(C)cc(C)cc3N1O2 | 95.1% |
| COc1cc(/C=N\NC(=O)CN2CCN(c3cc4c(cc3F)c(=O)c(C(=O)N/N=C/c3cc(OC)c(OC)c(OC)c3)cn4C3CC3)CC2)cc(OC)c1OC | 73.4% |
| Fc1ccc(-c2nc(-c3nc4ncccc4[nH]3)cc3c2[nH]c2ccccc23)cc1F | 59% |
| COc1cc(-c2nc(-c3nc4ccc(Cl)cc4[nH]3)cc3c2[nH]c2ccccc23)cc(OC)c1OC | 59.2% |
| C=C(C)[C@@H]1C[C@@H]2Cc3ccc(Cl)c(C)c3N1O2 | 89.9% |
| CCCCCCCCC(C)OC(=O)c1nn(C(C)=O)c2ccccc12 (stereo not drawn) | 94.1% |
| COc1cc(/C(C#N)=C/c2ccc3c(c2OC)OCO3)cc2c1OCO2 | 27.9% |
| CC12CCC3C4(C)COC(c5ccco5)OC4CCC3(C)C1CC(C1=CCOC1=O)O2 (stereo not drawn) | 107% |
| C=C1CCC2C3(C)COC(c4ccc(N(C)C)cc4)OC3CCC2(C)C1C/C=C1/C(=O)OCC1O (stereo not drawn) | 52% |

The compounds below were run on 786-0 renal in the same assay as above. Conditions: 10 µM unless noted.

| Structure (SMILES) | growth |
| --- | --- |
| N#C/C(=C1C=C/C(=N/O)C(Cl)=C/1)c1ccc(Cl)cc1 | 63.5% |
| c1coc(CNc2ccnc(Nc3ccc(OCCN4CCCCC4)cc3)n2)c1 | 94.9% |
| C=C1CCC2C(C)(CO)C(O)CCC2(C)C1C/C=C1/C(=O)OCC1O/C=C/c1ccccc1 (stereo not drawn) | 93.1% |
| C=C(C)[C@@H]1CC[C@]2(C(=O)N3CCNCC3)CC[C@]3(C)[C@H](CC[C@@H]4[C@@]5(C)C/C(=C/c6ccncc6)C(=O)C(C)(C)[C@@H]5CC[C@]43C)[C@@H]12 | 108% |
| CCOC(=O)C1C(=O)C=C(c2ccc(OC)cc2)CC1c1sc(N(C)Cc2ccccc2)nc1Cl (stereo not drawn) | 84.6% |
| COc1cc(/C=C/C(=O)/C=C/c2cc(OC)c3c(c2)OCO3)cc2c1OCO2 | 100% |
| C[n+]1c(/C=C/c2c(O)ccc3ccccc23)ccc2ccccc21 | 49.2% |
| CCN(CC)CCC(CNc1c2ccc(Cl)cc2nc2ccc(OC)cc12)c1ccccc1 (stereo not drawn) | -85% (active) |
| C=C1CC2(OC1=O)C(=O)N(CCCN1C(=O)C3(CC(=C)C(=O)O3)c3ccccc31)c1ccccc12 (stereo not drawn) | 20.1% |
| CN(CCCCCl)P(=O)(OCc1ccc([N+](=O)[O-])o1)C(F)(F)C[C@H](NC(=O)CNC(=O)c1ccc(N=[N+]=[N-])cc1)C(=O)NCCc1ccc(O)cc1 (stereo partly drawn) | 109% |
| COc1ccc(C(=O)N2NC(=O)/C(=C/c3ccc(Br)cc3)N=C2c2ccccc2)cc1 | 90.4% |
| N#Cc1c(-c2ccccc2)cc(-c2ccccc2)n(CC(=O)NO)c1=O | 63.7% |
| COc1ccc(Nc2ncccc2C(=O)NCc2cn(Cc3cccc(Oc4ccccc4)c3)nn2)c(OC)c1 | 34% |
| N/C(=N\S(=O)(=O)c1ccccc1)Nc1nc2ccccc2s1 | 95.4% |
| O=S(=O)(NCCCNc1nccc(-n2ccc3cccnc32)n1)c1cccc(C(F)(F)F)c1 | 102% |
| COc1cc(NC(N)=NCCC(C)(C)Oc2ccc(C(F)(F)F)cc2)ncc1C#N | 7.56% (active) |
| COc1ccc2c(c1)[nH]c(=O)c1c3cc(OC)ccc3cn21 | 28.7% |
| FC(F)(F)c1cccc(-c2cn3c(ccc4ccccc43)n2)c1 | 101% |
| COc1ccc(CN2CCc3c(Sc4ccccc4)nc(N)nc3C2=O)c(OC)c1 | 62.4% |
| COc1ccc(Nc2ncccc2C(=O)NCc2cn(Cc3cccc(Oc4ccccc4)c3)nn2)cc1 | 51.3% |

| Structure (SMILES) | growth |
| --- | --- |
| CCN(CC)CCC(CNc1ccnc2cc(Cl)ccc12)c1ccc(Cl)cc1 (stereo not drawn) | -59.1% (active) |
| Cc1ccc(S(=O)(=O)C2=C3C(=C(c4ccccc4)c4ccccc43)CN(S(=O)(=O)c3ccc(C)cc3)C2)cc1 | 5.02% (active) |
| O=C1C(Cl)=C(Nc2ccccn2)C(=O)c2ccccc21 | 111% |
| COc1cc(/C=C/C(=O)N2CCN(C(=O)/C=C/c3cc(OC)c(OC)c(OC)c3)CC2)cc(OC)c1OC | 96.8% |
| c1ccc(-c2nnc(-c3ccccn3)s2)nc1 | 78.9% |
| Cc1c(C(=O)/C=C/c2csc3ccccc23)[n+](=O)c2ccccc2n1[O-] | 88.3% |
| O=C(NCCNc1nccc(-n2ccc3cccnc32)n1)c1ccc(C(F)(F)F)cc1 | 103% |
| C=C(C)[C@@H]1C[C@@H]2Cc3cc(Cl)ccc3N1O2 | 102% |
| O=S(=O)(CC(O)(c1ccccc1)c1ccccc1)CC(O)(c1ccccc1)c1ccccc1 | 90.2% |
| NC1=NC(SCc2ccccc2CCl)c2ncn(Cc3ccccc3CCl)c2N1 (stereo not drawn) | 64.2% |
| C=C[C@@H]1C[C@@H]2Cc3c(C)cc(C)cc3N1O2 | 105% |
| COc1cc(/C=N\NC(=O)CN2CCN(c3cc4c(cc3F)c(=O)c(C(=O)N/N=C/c3cc(OC)c(OC)c(OC)c3)cn4C3CC3)CC2)cc(OC)c1OC | 54.9% |
| Fc1ccc(-c2nc(-c3nc4ncccc4[nH]3)cc3c2[nH]c2ccccc23)cc1F | 95.2% |
| COc1cc(-c2nc(-c3nc4ccc(Cl)cc4[nH]3)cc3c2[nH]c2ccccc23)cc(OC)c1OC | 81% |
| C=C(C)[C@@H]1C[C@@H]2Cc3ccc(Cl)c(C)c3N1O2 | 98.5% |
| CCCCCCCCC(C)OC(=O)c1nn(C(C)=O)c2ccccc12 (stereo not drawn) | 97.3% |
| COc1cc(/C(C#N)=C/c2ccc3c(c2OC)OCO3)cc2c1OCO2 | 33.7% |
| CC12CCC3C4(C)COC(c5ccco5)OC4CCC3(C)C1CC(C1=CCOC1=O)O2 (stereo not drawn) | 93.4% |
| C=C1CCC2C3(C)COC(c4ccc(N(C)C)cc4)OC3CCC2(C)C1C/C=C1/C(=O)OCC1O (stereo not drawn) | 96% |
